# Results taken from PubChem BioAssay.
# “And” between values parts separate entries of the source, which are not always exact repeats. Equal entries are not always repeated. A number with no mark means an inactive call. The source made the active and inactive calls.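 Rule for the calls, unless noted: active = mean inhibition over 43.08%, the solvent-only control mean plus 3 SD; inactive = the rest.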
# Assays:
# [1] = molecular target: Nuclear receptor coactivator 3 (Homo sapiens) (UniProt Q9Y6Q9); assay: SRC3 coactivator transcriptional activity inhibitors, confirmation, cell-based, luminescence, quadruplicate (AID 588792); settings: HEK293 GAL4-SRC3 luciferase reporter, at 3.6 µM, hits give high values;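 note: 0% = DMSO treated cells and 100% = gossypol at 36 µM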
# Chain of Nuclear receptor coactivator 3 (Homo sapiens) (Q9Y6Q9 whole entry, looked up, the tested form may be a part): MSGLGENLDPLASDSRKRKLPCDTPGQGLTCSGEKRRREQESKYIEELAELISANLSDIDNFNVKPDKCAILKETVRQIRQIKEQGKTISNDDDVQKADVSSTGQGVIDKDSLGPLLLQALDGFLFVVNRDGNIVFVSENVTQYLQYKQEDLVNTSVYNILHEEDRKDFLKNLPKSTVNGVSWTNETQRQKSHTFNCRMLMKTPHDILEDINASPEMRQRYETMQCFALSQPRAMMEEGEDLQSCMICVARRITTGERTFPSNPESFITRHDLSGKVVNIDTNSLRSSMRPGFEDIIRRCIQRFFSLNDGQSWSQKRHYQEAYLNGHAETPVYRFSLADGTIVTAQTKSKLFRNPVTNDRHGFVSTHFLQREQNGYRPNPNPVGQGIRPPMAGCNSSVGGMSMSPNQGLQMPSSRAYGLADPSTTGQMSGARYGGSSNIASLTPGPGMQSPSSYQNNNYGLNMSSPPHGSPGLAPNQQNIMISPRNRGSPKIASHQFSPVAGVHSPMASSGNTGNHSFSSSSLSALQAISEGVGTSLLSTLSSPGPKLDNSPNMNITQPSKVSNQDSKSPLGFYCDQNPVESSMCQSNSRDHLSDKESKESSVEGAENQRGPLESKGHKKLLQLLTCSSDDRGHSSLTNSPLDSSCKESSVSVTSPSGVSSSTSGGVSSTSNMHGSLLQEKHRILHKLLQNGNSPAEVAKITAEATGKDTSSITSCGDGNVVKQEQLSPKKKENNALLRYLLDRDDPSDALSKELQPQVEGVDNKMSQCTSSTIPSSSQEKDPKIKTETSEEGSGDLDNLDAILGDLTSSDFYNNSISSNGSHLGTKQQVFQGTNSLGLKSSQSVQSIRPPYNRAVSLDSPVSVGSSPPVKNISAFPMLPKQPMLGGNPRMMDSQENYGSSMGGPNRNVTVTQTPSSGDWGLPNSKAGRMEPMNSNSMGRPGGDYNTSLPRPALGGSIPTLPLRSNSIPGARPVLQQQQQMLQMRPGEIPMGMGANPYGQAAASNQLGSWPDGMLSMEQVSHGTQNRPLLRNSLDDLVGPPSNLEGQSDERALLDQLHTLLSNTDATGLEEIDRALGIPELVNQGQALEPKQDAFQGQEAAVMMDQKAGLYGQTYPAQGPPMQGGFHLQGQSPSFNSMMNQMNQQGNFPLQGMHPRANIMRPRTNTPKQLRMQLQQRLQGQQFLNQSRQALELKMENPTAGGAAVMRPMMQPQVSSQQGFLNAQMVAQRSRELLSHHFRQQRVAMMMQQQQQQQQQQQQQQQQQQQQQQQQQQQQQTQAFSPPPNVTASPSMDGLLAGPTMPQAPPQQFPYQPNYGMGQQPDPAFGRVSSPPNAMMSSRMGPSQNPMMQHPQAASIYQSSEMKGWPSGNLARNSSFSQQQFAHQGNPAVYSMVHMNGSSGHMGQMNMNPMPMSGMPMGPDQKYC
# [2] = tested on: transactivating tegument protein VP16 (Human herpesvirus 1), Gal4-VP16 luciferase reporter; assay: VP16 transactivation inhibitors, counter-screen for SRC3 inhibitor project, cell-based, luminescence, high throughput (AID 588794; in the data active = inhibition above about 30%); settings: mammalian cells, VP16-driven luciferase reporter luminescence; at 3.6 µM; hits give high values
# [3] = molecular target: Nuclear receptor coactivator 1 (Homo sapiens) (UniProt Q15788); assay: SRC1 coactivator transcriptional activity inhibitors, confirmation, cell-based, luminescence, quadruplicate (AID 588820;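 active = mean inhibition above 46.68%, the untreated control wells mean plus 3 SD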;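 note: 0% = DMSO wells and 100% = gossypol 36 µM treated wells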); settings: HEK293 GAL4-SRC1 luciferase reporter, at 3.6 µM, hits give high values
# Chain of Nuclear receptor coactivator 1 (Homo sapiens) (Q15788 whole entry, looked up, the tested form may be a part): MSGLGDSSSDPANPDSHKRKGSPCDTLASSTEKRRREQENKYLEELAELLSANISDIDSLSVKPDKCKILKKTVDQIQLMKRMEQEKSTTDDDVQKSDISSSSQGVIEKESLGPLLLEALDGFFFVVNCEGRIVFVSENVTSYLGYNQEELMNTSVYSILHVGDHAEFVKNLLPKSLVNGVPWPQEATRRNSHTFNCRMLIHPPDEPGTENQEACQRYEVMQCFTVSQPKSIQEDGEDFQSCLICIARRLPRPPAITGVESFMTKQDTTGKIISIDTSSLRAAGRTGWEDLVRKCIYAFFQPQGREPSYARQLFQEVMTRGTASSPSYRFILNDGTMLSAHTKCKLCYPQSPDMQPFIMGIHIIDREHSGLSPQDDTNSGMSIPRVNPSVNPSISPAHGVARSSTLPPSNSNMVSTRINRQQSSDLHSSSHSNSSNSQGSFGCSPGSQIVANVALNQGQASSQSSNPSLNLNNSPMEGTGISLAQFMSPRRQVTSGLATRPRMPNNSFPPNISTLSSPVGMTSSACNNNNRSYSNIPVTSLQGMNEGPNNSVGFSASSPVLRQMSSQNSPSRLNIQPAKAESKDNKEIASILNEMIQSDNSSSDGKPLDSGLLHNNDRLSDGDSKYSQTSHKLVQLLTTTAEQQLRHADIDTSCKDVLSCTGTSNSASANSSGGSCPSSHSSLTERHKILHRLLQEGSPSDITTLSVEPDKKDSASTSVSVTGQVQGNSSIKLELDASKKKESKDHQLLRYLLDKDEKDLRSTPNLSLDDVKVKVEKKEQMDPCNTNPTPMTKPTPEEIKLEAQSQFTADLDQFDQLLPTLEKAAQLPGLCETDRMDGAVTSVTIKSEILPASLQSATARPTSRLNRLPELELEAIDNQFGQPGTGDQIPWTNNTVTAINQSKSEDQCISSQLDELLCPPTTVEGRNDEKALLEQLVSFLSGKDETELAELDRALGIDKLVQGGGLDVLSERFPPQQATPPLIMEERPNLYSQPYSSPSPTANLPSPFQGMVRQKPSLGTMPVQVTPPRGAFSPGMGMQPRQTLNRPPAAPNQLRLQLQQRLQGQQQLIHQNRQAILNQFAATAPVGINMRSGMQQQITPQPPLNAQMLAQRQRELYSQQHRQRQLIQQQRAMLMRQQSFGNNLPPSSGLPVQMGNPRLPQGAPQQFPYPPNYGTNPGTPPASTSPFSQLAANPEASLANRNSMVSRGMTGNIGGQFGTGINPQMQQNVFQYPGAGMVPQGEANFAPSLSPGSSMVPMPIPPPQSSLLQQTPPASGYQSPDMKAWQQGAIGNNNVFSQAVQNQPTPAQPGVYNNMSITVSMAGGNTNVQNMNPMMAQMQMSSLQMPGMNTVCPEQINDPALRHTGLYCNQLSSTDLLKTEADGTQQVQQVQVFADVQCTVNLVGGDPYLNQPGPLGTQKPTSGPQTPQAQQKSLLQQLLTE
# [4] = VP16 transactivation inhibitors, counter-screen for SRC1 inhibitor project, cell-based, luminescence, high throughput (AID 588824; in the data active = inhibition above about 25%); settings: cell-based VP16 transactivation luciferase luminescence; at 3.6 µM; hits give high values
Compound,inhibition [1],inhibition [2],inhibition [3],inhibition [4]
Cc1cc(=O)[nH]c(N/N=C/c2cc(C)n(CC(F)(F)F)c2C)n1,22%,60.4% (active),43.5%,60.3% (active)
COc1ccc(-c2cn[nH]c2C)cc1OC,21.1%,10.4%,12.1%,10.7%
CCN(CC)CCCNc1ccc2ncn3c4ccc(O)cc4c(=O)c1c23,16.5%,51.3% (active),47.9% (active),49.9% (active)
CN1CC(=O)N2C(c3cccc([N+](=O)[O-])c3)c3[nH]c4ccccc4c3C[C@H]2C1=O (stereo partly specified),36.1%,36.7% (active),26.9%,34.5% (active)
Nc1ccn([C@@H]2O[C@H](CO)[C@@H](O)C2O)c(=O)n1 (stereo partly specified),33.8%,30.9% (active),32.5%,19.4%
COc1ccc(C(=O)N/N=C/c2cc(Br)ccc2O)cc1OC,26.2%,37.5% (active),22%,42.5% (active)
COc1cc(/C=C2\SC(N)=NC2=O)cc(OC)c1,20.4%,27.3%,34.7%,18.9%
COC(=O)c1ccc2nc(NC(=O)C(C)(C)C)sc2c1,-14.6%,-16.8%,-142%,-60.1%
O=C1CC(c2ccc3c(c2)OCO3)Sc2nc3ccccc3n21 (stereo unspecified),-6.28%,-34.8%,-110%,-73.2%
N=c1c2c(-c3ccccc3)c(-c3ccccc3)n(Cc3ccco3)c2ncn1CCCn1ccnc1,34%,54.2% (active),43.8%,57.4% (active)
Cc1cccc(CNc2ncnc3ccc(-c4ccoc4)cc23)c1,47% (active),40.7% (active),45.1%,46% (active)
CC(C)c1ccc(/C=N/Nc2ccc(C(=O)O)cc2)cc1,-6.28%,-26.7%,-72.5%,-51.3%
Nc1ccc(-c2cnc(N)c(C(=O)c3cccnc3)n2)cn1,85.8% (active),55.7% (active),74.3% (active),56% (active)
Nc1nc(=O)n(C2CC(O)C(CO)O2)cc1F (stereo unspecified),58.5% (active),37.5% (active),57.2% (active),40.9% (active)
OCCN1CCN(C(=S)c2ccc(-c3ccccc3)cc2)CC1,35.6%,4.96%,36.8%,6.4%
O=C(N/N=C/c1sc(N2CCOCC2)nc1-c1ccccc1)c1cccc(S(=O)(=O)N2CCCC2)c1,53.4% (active),67% (active),50.8% (active),72% (active)
Cc1cc(/C=C2\Cc3ccccc3C2=O)c(C)n1-c1ccccc1,53.5% (active),18.6%,20.5%,-2.62%
c1nc2sc3c(c2c2nnnn12)CCCC3,28%,24.2%,36.8%,9.37%
Clc1cncc(Cl)c1N/N=C/c1ccncc1,24.8%,26.7%,40.4%,27.4% (active)
C(C#CCCCCCCCCC[n+]1ccccc1)#CCCCCCCCCC[n+]1ccccc1,58.9% (active) and 59.3% (active),70.3% (active) and 74.5% (active),41.7%,73.4% (active)
O=C(/C=C/c1ccc(Cl)cc1)NC(=S)Nc1ccc(NC(=O)c2ccco2)cc1,29.7%,63.8% (active),45.1%,65% (active)
COc1cc(Cl)cc(/C=N\NC(=O)c2ccc3c(c2)OCO3)c1O,24.7%,33.3% (active),30.5%,33.6% (active)
CC(C)(C)c1nnc(N/N=C/c2ccccc2O)n(N)c1=O,80.1% (active),76.7% (active),74.4% (active),76.2% (active)
O=[N+]([O-])c1ccc(O)c(/C=N/Nc2ccccn2)c1,56.8% (active),41.6% (active),60.6% (active),37.1% (active)
Nc1nc(CCl)nc(Nc2cccc3ccccc23)n1,42.7%,15.4%,16.1%,18.8%
O=c1[nH]c(=O)n(C2OC(CO)C(O)C2O)cc1F (stereo unspecified),57.4% (active),58.5% (active),26.9%,57.2% (active)
COC(=O)c1c(C)oc2ccc(N(C(=O)c3ccncc3)S(=O)(=O)c3ccc(C)cc3C)cc12,1.85%,36.2% (active),-7%,27.3% (active)

Compound,inhibition [1],inhibition [2],inhibition [3],inhibition [4]
CC(=O)Nc1ccc(S(=O)(=O)c2ccnc3cc(Cl)ccc23)cc1,52.9% (active),44.1% (active),47% (active),39.2% (active)
O=C(Nc1cccc(S(=O)(=O)Nc2ccccc2Cl)c1)c1ccc(Cl)nc1,-1.42%,27.7%,5.83%,32.2% (active)
O=C(N/N=C/c1c(O)ccc2ccccc12)c1cccc(C(F)(F)F)c1,82.3% (active),78.6% (active),60.8% (active),77.4% (active)
O=C(Nc1nc(-c2ccccc2)cs1)c1ccc2c(=O)n3c(nc2c1)CCCCC3,9.45%,31.6% (active),-12%,30.9% (active)
O=c1[nH]cc(F)c(=O)[nH]1,14.7%,31% (active),8.56%,22.3%
O=C(NCc1cccs1)c1nc2c(nnn2Cc2ccccc2Cl)c(=O)[nH]1,84.2% (active),79.5% (active),58.5% (active),74.7% (active)
CC(=O)N1c2ccc(S(=O)(=O)NCC3CCC(C(=O)Nc4cccc(C)n4)CC3)cc2CC1C (stereo unspecified),-3.79%,27.4%,-11.2%,21.6%
C/C(=N\NC(=O)c1nnn(-c2nonc2N)c1-c1ccccc1)c1ccccc1O,49.2% (active),44.6% (active),60.8% (active),40.6% (active)
O=C(CSC1=NCCS1)Nc1ccnc2ccccc12,28.1%,37.7% (active),27.5%,37.9% (active)
CC(=NNc1nc2ccccc2o1)c1cc2ccccc2cn1,88.8% (active),86.4% (active),80.6% (active),86.3% (active)
CC(C)(C)c1ccc(/C=C2\SC(=O)N(CCNC(=O)c3cccc(S(=O)(=O)N4CCOCC4)c3)C2=O)cc1,-11.1%,-19.8%,-58.1%,-59.9%
CCOC(=O)C(=Cc1cc(=O)c(OC)co1)C(=O)OCC,48.6% (active),52.1% (active),-0.65%,53.4% (active)
CC12CCC(C(=O)N/N=C/c3ccc(O)cc3O)(OC1=O)C2(C)C (stereo unspecified),6.17%,16.8%,11.4%,6.4%
Nc1ncnc(NCc2ccc(F)cc2)c1[N+](=O)[O-],62.7% (active),29.8% (active),52.7% (active),29.9% (active)
CC(=O)c1c(C)oc2ccc(N(C(C)=O)S(=O)(=O)c3cccc4cccnc34)cc12,15.2%,21.9%,6.31%,18.4%
CCOc1ccc(-n2c(C)c(C(C)=O)c3cc(O)ccc32)cc1,59.7% (active),51.2% (active),60.8% (active),48.2% (active)
Cn1c2c(c(=O)n(C)c1=O)C(C(F)(F)F)(C(F)(F)F)N=C(C1CCCCC1)N2,11.5%,20.6%,10.2%,12.8%
Cc1nc2c(o1)C(=O)c1ccccc1C2=Nc1ccccc1,78.5% (active),94.3% (active),61.8% (active),79.1% (active)
CCC(=O)Oc1c(C(=O)CC)cc2c(C)cc(=O)oc2c1C,15.1%,17.6%,25.6%,15.6%
c1cnc2ccc(-n3ccnc3)cc2c1,24.2%,23.8%,19.9%,22.4%
O=C(Nc1ccc(N2CCN(C(=O)c3ccc(Cl)cc3)CC2)cc1)c1ccc2c(c1)OCCO2,14.2%,42% (active),1.25%,42.5% (active)
Cn1c(C(=O)O)c(CC(=O)Nc2ccc3c(c2)OCCO3)c2ccccc21,19.4%,3.77%,-17.2%,-7.4%
C=CC[n+]1ccc(/C=C2\C=Cc3cc(C)ccc3N2CC)c2ccccc21,79.4% (active),86% (active),63.8% (active),86.7% (active)
O=C(N/N=C/c1cc(O)ccc1Br)c1cccnc1,17.6%,37.5% (active),19.8%,39.3% (active)
CC1=C(C(=O)OCc2ccc3c(c2)OCO3)C(c2ccccc2)NC(=O)N1 (stereo unspecified),78.7% (active),59.2% (active),68.9% (active),61.8% (active)
CC(C)Cn1c(N)c(C(=O)CSc2ccc3c(c2)OCCO3)c(=O)n(C)c1=O,35.5%,56.9% (active),46%,51.9% (active)
CCOC(=O)c1cc2sccc2n1CC(=O)N1CCc2ccccc21,43.4% (active),29.2%,31.8%,31.3% (active)
